In assay [1] the test system is Wnt5a (protein binding on small-molecule microarray). As to the kind of experiment: small molecules binding Wnt5a protein – biophysical, small-molecule microarray, 635/667 nm fluorescence, primary screen (AID 1142).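 Further: fluorescence read at 667 nm with signal to noise per printed feature.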 To be noted: 635 nm fluorescence, higher = more signal.
Assay [2] is described as follows: ATP-based viability of Huh7 replicon cells – cell-based, CellTiter-Glo luminescence, basal, 48 h, cytotoxicity control for HCV replication inhibitor project, primary screen (AID 1143).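 Further: Huh7 hepatoma cells carrying a hepatitis C replication reporter with no stimulus; test concentration not given here.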 The settings on record: higher = more signal, called active from +8 up or from −8 down.
Assay [3] is described as follows: Pseudomonas biofilm growth suppression – PAO1 strain, BacTiter-Glo luminescence, LB-PBS, primary screen (AID 1144). The settings on record: P. aeruginosa PAO1 biofilm, 12 h, higher = more signal.
Assay [4] is described as follows: basal CRE-LacZ reporter activity in PC12 – cell-based, unstimulated, primary screen (AID 1145). The settings on record: no forskolin, luminescence, 4.5 h, higher = more signal, called active from +8 up or from −8 down.
Assay [5] in a line: forskolin-driven CRE-LacZ activity in PC12 – cell-based, CRE-LacZ reporter, forskolin-stimulated, primary screen (AID 1146).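 Further: PC12 cells with 6xCRE LacZ reporter stimulated by forskolin 10 µM; beta-galactosidase reporter signal reflecting CREB driven transcription.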 To be noted: luminescence, 4.5 h, higher = more signal, called active from +8 up or from −8 down.
Assay [6] addresses Streptavidin (Streptomyces avidinii) (UniProt P22629). As to the kind of experiment: compounds binding control protein streptavidin – biophysical, small-molecule microarray, 635/667 nm fluorescence, artefact control for SMM compound annotation, primary screen (AID 1147).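 Further: signal reflects streptavidin binding to arrayed compounds as a control protein.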 The settings on record: higher = more signal.
Assay [7] in a line: probe aInhba binding on compound microarray – biochemical, small-molecule microarray, 635/667 nm fluorescence, primary screen (AID 1148).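 Further: score merges 667nm spot fluorescence with signal-to-noise for antibody binding to printed compounds.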 The settings on record: higher = more signal.
Assay [8] has as its target Torsin-1A (Homo sapiens) (UniProt O14656). As to the kind of experiment: TOR1A wild-type binding on microarray – cell lysate, small-molecule microarray, lysate, 635/667 nm, primary screen (AID 1149). The settings on record: COS7 hTOR1A-WT lysate, 635 nm fluorescence, higher = more signal.
Assay [9] has the same target. As to the kind of experiment: torsin A mutant lysate binding on microarrays – cell lysate, small-molecule microarray, COS7 lysate, 635/667 nm fluorescence, primary screen (AID 1150).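 Further: score pools 667 nm emission and signal to noise measuring lysate protein binding.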 The settings on record: COS7 hTOR1A mutant lysate, 635 nm fluorescence, higher = more signal.
In assay [10] the test system is Sonic hedgehog protein (Shh). As to the kind of experiment: Sonic hedgehog microarray binding compounds – biochemical, small-molecule microarray, 635/667 nm fluorescence, primary screen (AID 1151).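 Further: Shh protein binding to compounds spotted on small-molecule microarray slides; score combines spot fluorescence intensity with signal-to-noise across triplicate slides.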 To be noted: 635 nm fluorescence, higher = more signal.
Assay [11] can be described thus: optical density shifts of acrAB sulA E. coli – strain DRC41, OD650, 48 h, E. coli filamentation inducer project, primary screen (AID 1152).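 Further: E. coli MC1000 strain DRC41 lacking acrAB efflux pump and sulA.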 The settings on record: higher = more signal, called active from +8 up or from −8 down.
Assay [12] is described as follows: probe aLefty1 binding on compound microarray – biochemical, small-molecule microarray, 635/667 nm fluorescence, primary screen (AID 1153).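 Further: score merges spot fluorescence with signal-to-noise ratio from the scanned slide images.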 To be noted: higher = more signal.
Assay [13] in a line: plasmodial surface anion channel blockers, osmotic lysis – cell-based, P. falciparum Indochina, OD700, 1 h, primary screen (AID 1154). To be noted: P. falciparum Indochina infected RBC osmotic lysis, higher = more signal, called active from +8 up or from −8 down.
A short description of assay [14]: plasmodial surface anion channel blockers, osmotic lysis – cell-based, P. falciparum Indochina, OD700, 2 h, primary screen (AID 1155).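 Further: lysis reports solute entry through the parasite surface anion channel PSAC.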 To be noted: P. falciparum Indochina infected erythrocytes, higher = more signal, called active from +8 up or from −8 down.
Assay [15] in a line: changes in parasitized red cell lysis, either direction – P. falciparum Indochina, OD700, 3 h, PSAC antagonist project, primary screen (AID 1156). The settings on record: P. falciparum-infected erythrocytes, osmotic lysis, higher = more signal, called active from +8 up or from −8 down.
Assay [16] is described as follows: plasmodial surface anion channel blockers, osmotic lysis – cell-based, P. falciparum Indochina, OD700, 18 h, primary screen (AID 1157). The settings on record: P. falciparum Indochina infected erythrocytes, osmotic lysis OD700, 18 h; higher = more signal, called active from +8 up or from −8 down.
Assay [17] is described as follows: S6 kinase pathway phospho-S6 level changes – cell-based, A549, cytoblot, luminescence, serum-stimulated, primary screen (AID 1158).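 Further: serum-stimulated A549 lung adenocarcinoma cells; signal is phosphorylated S6 detected by cytoblot immunostaining with HRP secondary.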 The settings on record: 5 h, higher = more signal.
The target in assay [18] is NADPH oxidase 2 (Homo sapiens) (UniProt P04839). As to the kind of experiment: compounds shifting NOX2 Amplex Red fluorescence – cell-based, HEK293-NOX2, PMA-stimulated, NOX inhibitor project, primary screen (AID 1159). Further: test concentration not given here. The settings on record: 45 min, higher = more signal, called active from +8 up or from −8 down.
Sequence of NADPH oxidase 2 (Homo sapiens) (P04839 whole entry, looked up): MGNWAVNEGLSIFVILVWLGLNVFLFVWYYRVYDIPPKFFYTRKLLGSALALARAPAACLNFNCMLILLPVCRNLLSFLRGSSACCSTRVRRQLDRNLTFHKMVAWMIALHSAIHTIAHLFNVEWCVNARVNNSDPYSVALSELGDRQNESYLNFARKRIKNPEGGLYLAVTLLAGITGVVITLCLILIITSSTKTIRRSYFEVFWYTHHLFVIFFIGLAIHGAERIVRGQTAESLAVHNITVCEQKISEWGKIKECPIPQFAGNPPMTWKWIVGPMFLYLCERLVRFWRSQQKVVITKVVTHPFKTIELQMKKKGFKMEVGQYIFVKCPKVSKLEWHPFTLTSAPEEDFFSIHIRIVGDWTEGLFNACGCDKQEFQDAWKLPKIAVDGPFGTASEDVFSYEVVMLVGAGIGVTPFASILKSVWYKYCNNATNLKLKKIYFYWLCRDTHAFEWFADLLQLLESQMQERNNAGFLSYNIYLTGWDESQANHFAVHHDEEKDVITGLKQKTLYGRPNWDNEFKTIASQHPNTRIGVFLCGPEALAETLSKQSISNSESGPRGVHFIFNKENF
Assay [19] addresses NADPH oxidase 4 (Homo sapiens) (UniProt Q9NPH5). Kind of assay: compounds shifting NOX4 Amplex Red fluorescence – cell-based, HEK293-NOX4, tetracycline-induced, NOX inhibitor project, primary screen (AID 1160). The settings on record: HEK293-NOX4, Amplex Red H2O2 fluorescence, 45 min; higher = more signal, called active from +8 up or from −8 down.
Assay [20] addresses NADPH oxidase 5 (Homo sapiens) (UniProt Q96PH1). Kind of assay: compounds shifting NOX5 Amplex Red fluorescence – cell-based, HEK293-NOX5, NOX inhibitor project, primary screen (AID 1161). The settings on record: HEK293-NOX5, ionomycin, 45 min, higher = more signal.

Active and inactive are the calls of the source. Unless noted, how the calls were made is not given here.

Sequence of Torsin-1A (Homo sapiens) (O14656 whole entry, looked up): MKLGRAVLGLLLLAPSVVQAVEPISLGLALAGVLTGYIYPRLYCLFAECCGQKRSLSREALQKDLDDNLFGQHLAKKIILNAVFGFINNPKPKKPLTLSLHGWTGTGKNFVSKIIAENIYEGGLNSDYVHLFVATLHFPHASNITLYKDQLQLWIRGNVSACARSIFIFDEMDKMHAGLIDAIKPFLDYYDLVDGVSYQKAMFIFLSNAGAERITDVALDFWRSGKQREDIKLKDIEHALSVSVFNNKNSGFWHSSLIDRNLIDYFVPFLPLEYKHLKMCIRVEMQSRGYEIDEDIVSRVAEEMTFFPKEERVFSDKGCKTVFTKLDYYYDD
Sequence of NADPH oxidase 4 (Homo sapiens) (Q9NPH5 whole entry, looked up): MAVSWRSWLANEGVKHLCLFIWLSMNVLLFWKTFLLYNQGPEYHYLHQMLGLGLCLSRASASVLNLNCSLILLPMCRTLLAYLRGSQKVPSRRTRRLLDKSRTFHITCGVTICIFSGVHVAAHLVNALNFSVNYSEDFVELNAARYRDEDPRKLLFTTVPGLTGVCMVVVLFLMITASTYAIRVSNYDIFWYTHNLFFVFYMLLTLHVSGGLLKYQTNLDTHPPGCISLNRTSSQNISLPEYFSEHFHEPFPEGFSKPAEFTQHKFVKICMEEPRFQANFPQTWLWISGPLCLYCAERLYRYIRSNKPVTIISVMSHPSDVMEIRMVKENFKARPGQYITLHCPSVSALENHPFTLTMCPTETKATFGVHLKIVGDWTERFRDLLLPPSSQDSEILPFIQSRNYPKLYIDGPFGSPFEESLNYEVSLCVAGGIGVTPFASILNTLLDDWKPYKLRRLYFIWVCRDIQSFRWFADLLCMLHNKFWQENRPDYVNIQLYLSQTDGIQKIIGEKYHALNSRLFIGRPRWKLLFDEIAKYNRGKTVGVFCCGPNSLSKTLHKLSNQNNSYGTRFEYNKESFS
Sequence of Streptavidin (Streptomyces avidinii) (P22629 whole entry, looked up): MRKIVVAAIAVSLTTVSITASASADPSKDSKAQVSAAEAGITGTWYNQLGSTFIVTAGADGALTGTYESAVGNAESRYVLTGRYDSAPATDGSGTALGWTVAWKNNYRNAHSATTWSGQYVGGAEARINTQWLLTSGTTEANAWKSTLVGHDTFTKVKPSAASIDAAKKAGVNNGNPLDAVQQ
Sequence of NADPH oxidase 5 (Homo sapiens) (Q96PH1 whole entry, looked up): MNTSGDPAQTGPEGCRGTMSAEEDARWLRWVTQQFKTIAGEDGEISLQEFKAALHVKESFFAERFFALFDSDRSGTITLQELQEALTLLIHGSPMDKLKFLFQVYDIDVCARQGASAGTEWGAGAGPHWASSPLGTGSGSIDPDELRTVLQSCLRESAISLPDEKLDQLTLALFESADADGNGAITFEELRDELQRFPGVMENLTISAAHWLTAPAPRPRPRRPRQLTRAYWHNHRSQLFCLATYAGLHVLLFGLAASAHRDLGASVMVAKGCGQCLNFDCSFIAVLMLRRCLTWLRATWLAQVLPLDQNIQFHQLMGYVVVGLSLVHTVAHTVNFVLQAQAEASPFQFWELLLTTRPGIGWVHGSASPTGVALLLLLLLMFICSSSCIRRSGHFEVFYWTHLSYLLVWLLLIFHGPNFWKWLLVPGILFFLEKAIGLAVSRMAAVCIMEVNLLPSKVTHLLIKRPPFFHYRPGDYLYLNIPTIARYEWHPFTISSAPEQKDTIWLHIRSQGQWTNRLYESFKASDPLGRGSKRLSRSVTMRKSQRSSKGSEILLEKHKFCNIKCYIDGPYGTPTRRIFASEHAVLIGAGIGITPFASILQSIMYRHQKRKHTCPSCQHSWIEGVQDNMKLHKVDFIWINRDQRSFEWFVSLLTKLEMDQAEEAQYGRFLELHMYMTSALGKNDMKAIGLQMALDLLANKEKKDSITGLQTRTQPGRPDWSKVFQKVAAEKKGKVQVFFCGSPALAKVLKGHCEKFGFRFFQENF

Turning to `COCC1=C2[C@@H](CCc3ccccc3)OB(O)C[C@@H]2n2c(=O)n(-c3ccccc3)c(=O)n2C1`, the composite z-score was 0.102 in [1]; -0.324 in assay [6]; -0.082 in [7]; -0.0531 in the assay with Torsin-1A (Homo sapiens) [8]; -0.066 with Torsin-1A (Homo sapiens) [9]; 0.966 in [10]. In assay [12], this molecule had a composite z-score of -0.0816. For the same molecule, the z-score is -0.405 (inactive) in assay [2]; 0.523 (inactive) in [3]; 2.22 (inactive) in assay [4]; -0.714 (inactive) in assay [5]; -0.144 (inactive) in [11]; 1.88 (inactive) in assay [13]. For the same molecule, the z-score in assay [14] was -0.256 (inactive); in assay [15] it was -0.698 (inactive); in assay [16] it was -0.235 (inactive); in assay [17] it was 0.214; in assay [18], -0.421 (inactive); in [19] it was -2.2 (inactive). The z-score in assay [20] was -1.48.
For `O=C1[C@H]2[C@H]3[C@H](O)[C@H](O)CC(=NOCc4ccccc4)[C@H]3CC[C@H]2C(=O)N1c1cccc(Oc2ccccc2)c1`, the composite z-score in assay [1] is 0.242; in assay [6], 0.293; in [7], 0.0108; with Torsin-1A (Homo sapiens) [8], 0.294; with Torsin-1A (Homo sapiens) [9] it was 0.363; in assay [10], 1.24. For the same molecule, the composite z-score in assay [12] is -0.0193. Further, the z-score in [2] was -2.26 (inactive); in [3], 0.768 (inactive); in assay [4], -0.384 (inactive); in assay [5] it was -0.271 (inactive); in [11], 0.0144 (inactive); in [13] it was 6.64 (inactive). Also, the z-score in [14] is 1.42 (inactive); in assay [15] it was 0.969 (inactive); in [16], 0.525 (inactive); in [17], -0.219; in assay [18] it was -1.86 (inactive); in [19], -1.01 (inactive). In addition, in assay [20], the z-score was -3.91.
In the case of `NCCCCCNC(=O)[C@@H]1C[C@@H]2C(=O)N3CCC[C@H]3C(=O)N2[C@@H]1c1cccc(OCCO)c1`, the composite z-score in [1] was 0.369; in [6], 0.899; in assay [7], 1.15; with Torsin-1A (Homo sapiens) [8] it was -0.0659; with Torsin-1A (Homo sapiens) [9], 1.36; in [10], 0.696. In [12], the composite z-score is 1.55. Moreover, the z-score in assay [2] is 0.902 (inactive); in assay [3], -0.0862 (inactive); in [4], -0.264 (inactive); in [5], 0.325 (inactive); in assay [11] it was -0.221 (inactive); in assay [13], 3.25 (inactive). Also, the z-score is 0.506 (inactive) in assay [14]; 0.744 (inactive) in assay [15]; 0.0814 (inactive) in assay [16]; 0.0413 in [17]; 2.41 (inactive) in assay [18]; 1.19 (inactive) in assay [19]. For the same molecule, in assay [20], the z-score worked out at 0.961.
In the case of `COC(=O)[C@H](C)NC(=O)CCC1CC(OC(=O)NCc2cccc3ccccc23)CC2(CCCC(COC(=O)NCCc3ccc(Cl)cc3)O2)O1` (stereo not given in full), the composite z-score was -0.173 in [1]; 0.558 in assay [6]; -0.152 in assay [7]; 0.405 with Torsin-1A (Homo sapiens) [8]; 0.353 in the assay with Torsin-1A (Homo sapiens) [9]; 0.569 in [10]. This molecule also registered a composite z-score in [12] of -0.375. For the same molecule, the z-score in assay [2] was -0.006 (inactive); in assay [3], -0.494 (inactive); in [4], 0.2 (inactive); in assay [5] it was 0.45 (inactive); in assay [11] it was 0.434 (inactive); in assay [13], 0.119 (inactive). In addition, the z-score in [14] was -0.214 (inactive); in [15], -0.801 (inactive); in assay [16], -0.193 (inactive); in assay [17], 0.362; in assay [18], 0.779 (inactive); in assay [19] it was 1.18 (inactive). The z-score in [20] was found to be 1.55.

Source of the values: PubChem BioAssay.
